Source: PubChem BioAssay (NCATS)
Results filed as inconclusive are left out. Values without a mark were called inactive. Calls of active or inactive are those of the source. Calls come from the whole dose curve; as a rule, active = well fitted cell-killing curve with a large enough effect; inconclusive = small, poorly fitted or top-dose-only effect, or effect the other way; inactive = flat fitted curve, though single readings scatter.

Assay: Cell Viability - LYMP2-003 (AID 965);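 note: cells exposed to compounds for 24 h before reading; nearly all actives have a fitted effect of over 50% in size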;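 for activity change, negative = cytotoxicity: 0% = DMSO only and full effect = 92 µM tetraoctylammonium bromide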
Conditions: LYMP2-003 lymphoblastoid cell viability; series mostly up to 92.2 µM; activity change, negative = cytotoxicity: at the top concentration
Description: NIH Chemical Genomics Center [NCGC]
NIH Molecular Libraries Screening Centers Network [MLSCN]
National Institutes of Environmental Health Sciences [NIEHS]
National Toxicology Program [NTP]
We have developed a 1536-well cell-based assay for quantitative high throughput screening (qHTS) against a number of cell lines to determine in vitro cytotoxicity of small molecules. This particular assay uses a human lymphoblastoid cell line (LYMP2-003) purchased from Coriell Institute for Medical Research.
NCGC Assay Protocol Summary:
The CellTiter-Glo luminescent cell viability assay (Promega) is a homogeneous method to measure the number of viable cells in culture. The end point readout of this assay is based on quantitation of intracellular ATP, an indicator of metabolic activity, using the luciferase reaction. Luciferase catalyzes the oxidation of beetle Luciferin to oxyluciferin and light in the presence of ATP. The luminescent signal is proportional to amount of ATP present.
Using the CellTiter-Glo luminescent cell viability assay, the amount of cellular ATP was measured in the lymphoblastoid cell line with complete culture medium following compound treatment for 24 hours. The assay was performed in opaque white Kalypsys 1536-well plates. In the screen, tetraoctylammonium bromide was used as positive control. Library compounds were measured for their ability to cause acute toxicity in the cell line, as reflected by a decrease in intracellular ATP levels, in a concentration-dependent manner. […] AC50 values were determined from concentration-response data modeled with the standard Hill equation.
qHTS protocol for CellTiter Glo lymphoblastoid cellular assay
[Step] [Parameter] [Value] [Description]
1. Reagent; 5 uL; 2500 lymphoblastoid cells/well
2. Time; 5 hr; 37 C incubation
4. Controls; 23 nL; Tetraoctylammonium bromide 6.4pM to 92 uM
5. Time; 24 hr; 37 C incubation
6. Reagent; 5 uL; CellTiter Glo reagent
7. Time; 30 min; Room Temperature
8. Detection; Luminescence; Viewlux plate reader
Keywords: cell viability, cytotoxicity, lymphoblastoid cell line, luminescence, NTPHTS, NTPHTS_NCGC, NIEHS, DSSTox, MLSMR, MLSCN, NIH Roadmap, qHTS, NCGC
Potency is the fitted concentration of half-maximal effect.

SMILES | activity change, negative = cytotoxicity [%] | Potency
CN(C)CCC(c1ccccc1)c1ccccn1 (stereo not given) | -2.77 | 
CCCNC(=O)NS(=O)(=O)c1ccc(Cl)cc1 | 6.04 | 
O=c1c(-c2ccc(O)cc2)coc2cc(O)ccc12 | -9.98 | 
CCn1cc(C(=O)O)c(=O)c2ccc(C)nc21 | 20.6 | 
CC(=O)c1ccc(S(=O)(=O)NC(=O)NC2CCCCC2)cc1 | -7.81 | 
O=C(O)Cc1cccc2ccccc12 | 5.57 | 
O=c1c(O)c(-c2ccc(O)cc2)oc2cc(O)cc(O)c12 | -6.12 | 
O=c1[nH]cnc2c1ncn2[C@H]1CC[C@@H](CO)O1 | 19.4 | 
CC/C(=C(\c1ccccc1)c1ccc(OCCN(C)C)cc1)c1ccccc1 |  | 39.8 µM (active)
CCCCC1C(=O)N(c2ccccc2)N(c2ccccc2)C1=O | 8.66 | 
O=C(O)c1cc(O)c2c(c1)C(=O)c1cccc(O)c1C2=O | 4.09 | 
O=c1cc(-c2ccc(O)cc2)oc2cc(O)cc(O)c12 | -8.64 | 
CC(=O)O[C@]1(C(C)=O)CC[C@H]2[C@@H]3C=C(Cl)C4=CC(=O)[C@@H]5C[C@@H]5[C@]4(C)[C@H]3CC[C@@]21C | -13.4 | 
O=C1NC(=O)C(c2ccccc2)(c2ccccc2)N1 | 9.14 | 
CC1=C(/C=C/C(C)=C/C=C/C(C)=C/C(=O)Nc2ccc(O)cc2)C(C)(C)CCC1 |  | 39.8 µM (active)
